Laboratory results: PubChem BioAssay (EPA / NIEHS)
“And” between values parts separate entries of the source, which are not always exact repeats. Equal entries are not always repeated. Results filed as inconclusive are left out. The source holds several records for some structures; these can differ, active in one and inactive in another. The source made the active and inactive calls. How the source made its calls, unless noted: active means hit-call score of the fitted dose curve at least 0.9, where 1 is the maximum; inactive means score below 0.9.

Key:
[1] = ATG_TCF_b_cat_CIS: Attagene CIS-FACTORIAL HepG2 Assay for human T-Cell-Factor with beta-catenin (TCF/b-cat) (AID 2282965); details: HepG2 TCF/beta-catenin cis-reporter transcription, actives raise or lower the signal
Summary of the method: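 HepG2 cells transiently transfected with cis-promoter-driven multiplexed reporter units; reporter mRNA measured 24 h after dosing by RT-PCR, FAM labelling, HpaI digestion and capillary electrophoresis. Bidirectional fitting relative to DMSO baseline.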

[2] = ATG_TAL_CIS: Attagene CIS-FACTORIAL HepG2 Assay for human TAL Basal Promoter (AID 2282966); details: HepG2 Attagene cis-factorial TAL promoter reporter; actives raise or lower the signal;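 further: background control endpoint measuring basal TAL promoter reporter mRNA not a specific factor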
Summary of the method: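 RT-PCR plus capillary electrophoresis quantifies reporter mRNA induction in transiently transfected HepG2 cells after 24 h chemical treatment. DMSO serves as negative control and baseline for bidirectional fitting.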

[3] = ATG_VDRE_CIS: Attagene CIS-FACTORIAL HepG2 Assay for human Vitamin D Receptor Element (VDRE) (AID 2282968); details: HepG2 VDRE cis-reporter transcription, actives raise or lower the signal
Summary of the method: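 Transiently transfected HepG2 cells carrying cis-regulated reporter transcription units were exposed for 24 h. Reporter mRNA was measured by RT-PCR with fluorescent labelling and capillary electrophoresis, and fitted in both directions against DMSO.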

[4] = target: Nuclear receptor subfamily 1 group I member 3 (Homo sapiens) (UniProt Q14994); assay: ATG_CAR_TRANS: Attagene TRANS-FACTORIAL HepG2 Assay for human Constitutive Androstane Receptor (CAR) (AID 2282969; active means hit-call score of the fitted dose curve at least 0.9, where 1 is the maximum;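 further: activators raise reporter mRNA above DMSO so AC50 marks induction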); details: HepG2 Attagene TRANS-FACTORIAL CAR reporter
Summary of the method: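 HepG2 cells transiently transfected with GAL4-UAS reporter units; TRANS format reads activity of exogenous chimeric NR-Gal4 protein. After 24 h dosing, reporter mRNA quantified by RT-PCR, 6-FAM labelling and capillary electrophoresis; gain of signal fitted against DMSO.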

[5] = target: Estrogen receptor (Homo sapiens) (UniProt P03372); assay: ATG_ERa_TRANS: Attagene TRANS-FACTORIAL HepG2 Assay for human Estrogen Receptor alpha (ERa) (AID 2282970; active means hit-call score of the fitted dose curve at least 0.9, where 1 is the maximum); details: HepG2 Attagene TRANS ERa GAL4 reporter, mRNA
Summary of the method: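 Cells: HepG2, transiently transfected. Construct: GAL4-UAS reporter units regulated by exogenous NR-Gal4 chimeras. Time: 24 h. Detection: reporter mRNA by RT-PCR, capillary electrophoresis, fluorescence. Baseline: DMSO, upward fitting.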

[6] = target: Steroid hormone receptor ERR1 (Homo sapiens) (UniProt P11474); assay: ATG_ERRa_TRANS: Attagene TRANS-FACTORIAL HepG2 Assay for human Estrogen-Related Receptor alpha (ERRa) (AID 2282971; active means hit-call score of the fitted dose curve at least 0.9, where 1 is the maximum); details: HepG2 Attagene TRANS reporter, ERRa transactivation
Summary of the method: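 Reporter transcripts from ERRa-Gal4 chimera activity measured in transiently transfected human HepG2 cells 24 hours after dosing, using RT-PCR with 6-FAM primer extension, HpaI digestion and capillary electrophoresis; DMSO is baseline.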

[7] = target: X-box-binding protein 1 (Homo sapiens) (UniProt P17861); assay: ATG_Xbp1_CIS: Attagene CIS-FACTORIAL HepG2 Assay for human X-box Binding Protein 1 (XBP1) (AID 2282972); details: HepG2 XBP1 cis-element reporter, Attagene multiplex; actives raise or lower the signal
Summary of the method: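 HepG2 cells transiently transfected with multiple cis-element reporter units report endogenous TF activity; 24 h exposure, then reporter mRNA measured by RT-PCR, 6-FAM labelling, HpaI digestion and capillary electrophoresis. Bidirectional fitting versus DMSO.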

[8] = ATG_M_19_TRANS: Attagene TRANS-FACTORIAL HepG2 Assay for M19 Transcription Factor (Internal Marker) (AID 2282974; active means hit-call score of the fitted dose curve at least 0.9, where 1 is the maximum); details: HepG2 Attagene TRANS-FACTORIAL M19 internal marker reporter
Summary of the method: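 Transfected HepG2 (GAL4-UAS MRTUs), 24 h compound, TriZol RNA, DNase-treated RT, reporter PCR, FAM label, HpaI digest, CE fluorescence; gain vs DMSO.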

[9] = ATG_TGFb_CIS: Attagene CIS-FACTORIAL HepG2 Assay for human Transforming Growth Factor (TGF) (AID 2282967); details: HepG2 Attagene CIS TGFb reporter, mRNA transcription; actives raise or lower the signal
Summary of the method: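 Transient MRTU transfection of HepG2 (FuGene 6). Dose 24 h. TriZol RNA, oligo(dT) RT, PCR, 6-FAM primer extension, HpaI cut, CE. Bidirectional fit, DMSO = baseline.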

[10] = target: Androgen receptor (Homo sapiens) (UniProt P10275); assay: ATG_AR_TRANS: Attagene TRANS-FACTORIAL HepG2 Assay for human Androgen Receptor (AR) (AID 2282973; active means hit-call score of the fitted dose curve at least 0.9, where 1 is the maximum); details: HepG2 Attagene TRANS-FACTORIAL AR reporter transcription
Summary of the method: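 Transcriptional activity of an exogenous AR–Gal4 fusion read as GAL4-UAS reporter transcript levels in transfected human HepG2 cells after 24 h dosing. Detection via RT-PCR, 6-FAM labelling, HpaI digest and capillary electrophoresis; increase over DMSO baseline.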

Measured: AC50

Chain of Steroid hormone receptor ERR1 (Homo sapiens) (P11474 whole entry, looked up, the tested form may be a part): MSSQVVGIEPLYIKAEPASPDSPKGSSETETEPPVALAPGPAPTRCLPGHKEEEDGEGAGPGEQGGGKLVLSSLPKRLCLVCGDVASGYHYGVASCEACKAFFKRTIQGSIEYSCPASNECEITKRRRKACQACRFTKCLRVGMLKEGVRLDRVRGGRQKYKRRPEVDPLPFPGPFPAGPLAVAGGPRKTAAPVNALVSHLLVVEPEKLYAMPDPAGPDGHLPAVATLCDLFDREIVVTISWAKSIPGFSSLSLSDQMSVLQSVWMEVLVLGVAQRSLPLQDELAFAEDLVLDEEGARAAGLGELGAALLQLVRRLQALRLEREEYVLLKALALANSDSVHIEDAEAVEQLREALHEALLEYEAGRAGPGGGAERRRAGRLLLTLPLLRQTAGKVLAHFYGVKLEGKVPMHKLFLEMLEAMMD
Chain of X-box-binding protein 1 (Homo sapiens) (P17861 whole entry, looked up): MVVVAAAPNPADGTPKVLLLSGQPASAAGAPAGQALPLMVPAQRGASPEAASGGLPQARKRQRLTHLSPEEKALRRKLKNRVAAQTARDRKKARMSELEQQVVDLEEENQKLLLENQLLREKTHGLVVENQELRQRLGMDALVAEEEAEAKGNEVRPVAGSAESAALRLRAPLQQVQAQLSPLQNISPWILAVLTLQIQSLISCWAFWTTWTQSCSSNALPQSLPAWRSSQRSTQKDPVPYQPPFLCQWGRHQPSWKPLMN
Chain of Estrogen receptor (Homo sapiens) (P03372 whole entry, looked up, the tested form may be a part): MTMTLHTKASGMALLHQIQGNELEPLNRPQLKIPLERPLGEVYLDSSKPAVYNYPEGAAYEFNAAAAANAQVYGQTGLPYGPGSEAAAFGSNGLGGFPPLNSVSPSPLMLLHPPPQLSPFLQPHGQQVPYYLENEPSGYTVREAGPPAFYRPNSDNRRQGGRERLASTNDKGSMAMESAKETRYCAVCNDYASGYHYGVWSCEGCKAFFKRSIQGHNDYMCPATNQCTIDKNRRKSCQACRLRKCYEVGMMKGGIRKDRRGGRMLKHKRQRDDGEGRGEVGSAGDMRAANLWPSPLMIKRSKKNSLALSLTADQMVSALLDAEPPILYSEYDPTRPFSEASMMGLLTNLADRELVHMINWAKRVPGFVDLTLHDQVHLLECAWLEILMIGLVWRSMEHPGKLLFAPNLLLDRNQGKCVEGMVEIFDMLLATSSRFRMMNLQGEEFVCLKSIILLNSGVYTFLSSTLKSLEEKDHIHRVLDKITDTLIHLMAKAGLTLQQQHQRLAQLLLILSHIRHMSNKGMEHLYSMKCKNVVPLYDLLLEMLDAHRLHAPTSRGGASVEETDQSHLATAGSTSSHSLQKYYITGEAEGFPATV
Chain of Nuclear receptor subfamily 1 group I member 3 (Homo sapiens) (Q14994 whole entry, looked up, the tested form may be a part): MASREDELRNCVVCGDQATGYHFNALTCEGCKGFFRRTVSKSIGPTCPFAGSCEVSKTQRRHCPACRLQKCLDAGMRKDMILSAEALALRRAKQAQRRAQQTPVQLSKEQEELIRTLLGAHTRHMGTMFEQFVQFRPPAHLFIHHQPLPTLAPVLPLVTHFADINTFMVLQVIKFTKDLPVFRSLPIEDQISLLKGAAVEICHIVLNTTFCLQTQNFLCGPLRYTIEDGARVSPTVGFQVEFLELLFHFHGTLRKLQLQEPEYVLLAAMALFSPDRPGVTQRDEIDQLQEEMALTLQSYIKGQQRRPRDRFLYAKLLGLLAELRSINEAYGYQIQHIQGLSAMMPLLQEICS
Chain of Androgen receptor (Homo sapiens) (P10275 whole entry, looked up, the tested form may be a part): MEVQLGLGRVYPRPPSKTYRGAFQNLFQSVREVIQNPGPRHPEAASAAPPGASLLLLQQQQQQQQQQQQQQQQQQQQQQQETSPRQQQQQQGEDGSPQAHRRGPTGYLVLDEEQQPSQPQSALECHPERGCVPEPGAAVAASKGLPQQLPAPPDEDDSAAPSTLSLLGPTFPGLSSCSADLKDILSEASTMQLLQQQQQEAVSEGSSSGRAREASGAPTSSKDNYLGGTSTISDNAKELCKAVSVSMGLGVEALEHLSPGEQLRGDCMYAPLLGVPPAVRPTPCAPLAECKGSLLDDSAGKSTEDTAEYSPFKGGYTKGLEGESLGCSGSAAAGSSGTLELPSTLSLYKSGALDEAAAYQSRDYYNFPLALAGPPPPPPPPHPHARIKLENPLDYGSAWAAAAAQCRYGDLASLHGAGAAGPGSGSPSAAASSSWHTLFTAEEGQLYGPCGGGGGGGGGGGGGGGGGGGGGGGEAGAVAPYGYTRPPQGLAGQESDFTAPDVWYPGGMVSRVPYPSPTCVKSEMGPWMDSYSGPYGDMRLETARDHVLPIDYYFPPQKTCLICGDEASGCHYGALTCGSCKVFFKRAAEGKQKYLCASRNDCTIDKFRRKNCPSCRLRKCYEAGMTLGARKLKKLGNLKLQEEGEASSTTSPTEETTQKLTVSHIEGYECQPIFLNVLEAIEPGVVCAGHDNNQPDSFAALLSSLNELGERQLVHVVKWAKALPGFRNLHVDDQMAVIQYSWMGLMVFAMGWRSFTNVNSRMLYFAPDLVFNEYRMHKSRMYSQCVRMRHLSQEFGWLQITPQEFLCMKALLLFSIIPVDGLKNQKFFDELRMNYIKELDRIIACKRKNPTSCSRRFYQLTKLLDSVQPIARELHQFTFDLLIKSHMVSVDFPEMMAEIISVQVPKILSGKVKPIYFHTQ

CCOCN(C(=O)CCl)c1c(C)cccc1CC
inactive: [1] | [2] | [3] | [4] | [5] | [6] | [7] | [8]

OCCOc1ccccc1
inactive: [1] | [2] | [9] | [3] | [4] | [5] | [6] | [7] | [8]

N#CN
inactive: [1] | [2] | [3] | [4] | [5] | [7]

COP(=S)(OC)Oc1ccc(SC)c(C)c1
inactive: [1] | [2] | [9] | [4] | [7]
active: [3] 25.7 µM | [5] 18.8 µM

ClC1C(Cl)C(Cl)C(Cl)C(Cl)C1Cl (configuration not stated)
inactive: [1] | [2] | [6] | [7] | [8]
active: [2] 100 µM | [7] 42.6 µM

O=[N+]([O-])/N=C1\NCCN1Cc1ccc(Cl)nc1
inactive: [1] | [2] | [9] | [3] | [4] | [5] | [6] | [7] | [10]

CC(C)N(C(=O)COc1nnc(C(F)(F)F)s1)c1ccc(F)cc1
inactive: [1] | [2] | [9] | [5] | [8]
active: [7] 29.7 µM

Clc1ccccc1-c1nnc(-c2ccccc2Cl)nn1
inactive: [1] | [2] | [9] | [3] | [4] | [5] | [7] | [8]

Oc1cc(Cl)ccc1Oc1ccc(Cl)cc1Cl
inactive: [1] | [2] | [9] | [3] | [4] | [6] | [7] | [8]
active: [1] 11.1 µM and 19.2 µM and 14.4 µM | [2] 11.1 µM | [3] 8.06 µM [middle of 6 runs] | [7] 11.3 µM [middle of 7 runs]

O=C(Nc1ccccc1)Nc1cnns1
inactive: [1] | [2] | [4] | [5] | [6] | [8]
active: [3] 50 µM | [7] 77.6 µM

CCCN(CCC)c1c([N+](=O)[O-])cc(C(F)(F)F)cc1[N+](=O)[O-]
active: [3] 13.4 µM | [5] 35.9 µM
inactive: [1] | [2] | [9] | [4] | [7] | [8]

CNC(=O)Oc1cccc(N=CN(C)C)c1
inactive: [1] | [2] | [9] | [4] | [5]
active: [3] 82.3 µM | [7] 90.4 µM

C[C@H]1[C@H](c2ccc(Cl)cc2)SC(=O)N1C(=O)NC1CCCCC1
active: [3] 13.7 µM
inactive: [1] | [2] | [4] | [5] | [7]

CC(C)(C)C(O)C(Oc1ccc(Cl)cc1)n1cncn1 (configuration not stated)
inactive: [1] | [2] | [9] | [3] | [4] | [7] | [8]

COc1nn(CSP(=S)(OC)OC)c(=O)s1
active: [3] 50 µM
inactive: [1] | [2] | [4] | [5] | [7]

Cc1cc(C)nc(NC(=O)NS(=O)(=O)c2ccccc2C(=O)OC2COC2)n1
inactive: [1] | [2] | [4] | [5] | [7]
active: [3] 50 µM

Oc1ccc(Cl)cc1Cc1ccccc1
active: [1] 16.4 µM | [7] 7.32 µM and 11.2 µM and 15.9 µM
inactive: [1] | [2] | [9] | [4] | [7] | [10] | [8]

CNC(=O)Oc1ccccc1OC(C)C
inactive: [1] | [2] | [3] | [4] | [5] | [6] | [7] | [8]

CNC(=O)CSP(=S)(OC)OC
inactive: [1] | [2] | [3] | [4] | [5] | [7]

COc1cc(OC)nc(NC(=O)NS(=O)(=O)c2cc(NC=O)ccc2C(=O)N(C)C)n1
inactive: [1] | [2] | [3] | [4] | [5] | [6] | [7] | [10] | [8]

CCC(C)(C)C(=O)OC1=C(c2ccc(Cl)cc2Cl)C(=O)OC12CCCCC2
inactive: [1] | [2] | [9] | [3] | [6] | [7] | [8]

CC1(C)C(C=C(Cl)Cl)C1C(=O)OC(C#N)c1ccc(F)c(Oc2ccccc2)c1 (configuration not stated)
inactive: [1] | [2] | [9] | [4] | [5] | [6] | [7] | [8]
active: [3] 8.85 µM

CC[C@H](C)[C@H]1O[C@]2(C=C[C@@H]1C)C[C@@H]1C[C@@H](C/C=C(\C)[C@@H](O[C@H]3C[C@H](OC)[C@@H](O[C@H]4C[C@H](OC)[C@@H](O)[C@H](C)O4)[C@H](C)O3)[C@@H](C)/C=C/C=C3\CO[C@@H]4[C@H](O)C(C)=C[C@@H](C(=O)O1)[C@]34O)O2 (tested in a mixture with another compound)
inactive: [1] | [2] | [9] | [3] | [5] | [6] | [7] | [8]

O=C(O)C(F)(F)C(F)(F)C(F)(F)C(F)(F)C(F)(F)C(F)(F)C(F)(F)F
inactive: [1] | [2] | [3] | [7] | [8]
active: [1] 221 µM and 231 µM
